{
  "source": "PubChem BioAssay (Tox21)",
  "note": "Inconclusive results are not listed. Values without a mark were called inactive. Unless noted, the call rests on the fitted dose curve; in most records, active means well fitted cell-killing curve with a large enough effect in the repeat runs; inconclusive means weak or mixed curves, or effect the other way; inactive means no such curve, though single readings can be large or run the other way. On the % scale 0 is the no-effect control and ±100 the full control effect.",
  "data": [
    {"biological_target": "Peroxisome proliferator-activated receptor delta (Homo sapiens) (UniProt Q03181)", "sequence (Q03181 whole entry, looked up)": "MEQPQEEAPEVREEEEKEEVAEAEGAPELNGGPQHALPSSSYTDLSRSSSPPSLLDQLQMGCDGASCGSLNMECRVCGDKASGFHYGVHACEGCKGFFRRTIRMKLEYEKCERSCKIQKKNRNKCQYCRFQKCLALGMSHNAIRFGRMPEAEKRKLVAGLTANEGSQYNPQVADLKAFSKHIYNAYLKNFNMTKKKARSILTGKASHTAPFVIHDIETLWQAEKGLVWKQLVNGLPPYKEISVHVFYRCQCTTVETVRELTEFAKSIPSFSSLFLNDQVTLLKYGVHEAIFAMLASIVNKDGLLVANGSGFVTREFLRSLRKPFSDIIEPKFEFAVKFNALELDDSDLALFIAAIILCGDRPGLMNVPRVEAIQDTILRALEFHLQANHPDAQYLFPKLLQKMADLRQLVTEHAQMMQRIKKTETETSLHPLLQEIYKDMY", "experiment": "qHTS assay to identify small molecule antagonists of the peroxisome proliferator-activated receptor delta (PPARd) signaling pathway (AID 743215; active means well fitted inhibition curve with a large enough effect in the signal ratio in the repeat runs, not every such curve was filed as active; the % refers to the signal ratio;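 further: cells stimulated with agonist L165041 at 300 nM final during compound exposure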)", "conditions": "HEK293H PPARd-UAS-bla, beta-lactamase FRET ratio, antagonist, 17 h; series mostly up to 62 µM; ratio activity, negative = inhibition: at the top concentration", "method_in_brief": "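Agonist L165041 (300 nM final) added with compound to PPARd-bla HEK293H UAS-bla reporter cells; 17 h incubation at 37 C. Read-out: LiveBLAzer FRET substrate, 2 h at room temperature, fluorescence intensity.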", "values": [
      {"smiles": "COC(=O)C(C)=O", "ratio activity, negative = inhibition": "-22% [at 80.4 µM]"},
      {"smiles": "Oc1ccc(Sc2ccc(O)cc2)cc1", "ratio activity, negative = inhibition": "-13.9%"},
      {"smiles": "C=C(C)C(=O)OCCOc1ccccc1", "ratio activity, negative = inhibition": "-11.7%"},
      {"smiles": "Cc1cccc(OCCOc2cccc(C)c2)c1", "ratio activity, negative = inhibition": "6.67% [at 80.4 µM]"}
    ]},
    {"biological_target": "Bile acid receptor (Homo sapiens) (UniProt Q96RI1)", "sequence (Q96RI1 whole entry, looked up)": "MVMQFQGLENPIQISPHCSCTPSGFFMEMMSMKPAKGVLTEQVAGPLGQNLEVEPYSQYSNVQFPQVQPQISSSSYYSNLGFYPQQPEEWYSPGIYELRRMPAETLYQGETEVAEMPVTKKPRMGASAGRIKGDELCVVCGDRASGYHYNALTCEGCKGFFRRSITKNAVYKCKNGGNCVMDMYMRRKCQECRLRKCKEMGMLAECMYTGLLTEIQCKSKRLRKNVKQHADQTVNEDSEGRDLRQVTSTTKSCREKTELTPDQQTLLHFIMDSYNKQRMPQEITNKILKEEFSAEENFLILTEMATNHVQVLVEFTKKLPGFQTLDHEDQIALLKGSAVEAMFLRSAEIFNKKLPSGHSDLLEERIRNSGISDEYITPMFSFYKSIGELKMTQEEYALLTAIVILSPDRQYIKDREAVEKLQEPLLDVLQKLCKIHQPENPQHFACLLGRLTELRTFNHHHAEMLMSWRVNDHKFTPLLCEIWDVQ", "experiment": "qHTS assay to identify small molecule antagonists of the farnesoid-X-receptor (FXR) signaling pathway (AID 743217; active means well fitted inhibition curve with a large enough effect in the signal ratio in the repeat runs, not every such curve was filed as active; the % refers to the signal ratio)", "conditions": "HEK293T FXR-UAS-bla, beta-lactamase ratio, CDCA-stimulated, 16 h; series mostly up to 62.6 µM; activity change, negative = inhibition: at the top concentration", "method_in_brief": "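Antagonist mode: chenodeoxycholic acid at 50 uM final stimulates a UAS-driven beta-lactamase reporter in HEK 293T FXR-bla cells during 16 h, 37C compound exposure. Read-out is FRET substrate fluorescence after 2 h at room temperature.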", "values": [
      {"smiles": "CC(=O)O[C@H]1C[C@@H]2CC[C@@H]3[C@H](CC[C@@]4(C)[C@H]3C[C@H]([N+]3(C)CCCCC3)[C@@H]4OC(C)=O)[C@@]2(C)C[C@@H]1N1CCCCC1", "activity change, negative = inhibition": "-4.01%"},
      {"smiles": "CC(C)CCCC(C)CCO", "note": "(stereo not given)", "activity change, negative = inhibition": "-0.693%"},
      {"smiles": "CC(=O)NCCCS(=O)(=O)O", "activity change, negative = inhibition": "10.4% [at 29.1 µM]"},
      {"smiles": "CCCCC(CC)(CO)CO", "activity change, negative = inhibition": "1.78%"},
      {"smiles": "CCOc1ccc2[nH]cc(C(=O)NCc3ccccc3)c(=O)c2n1", "activity change, negative = inhibition": "2.35%"},
      {"smiles": "CCCCCCCCC(CO)CCCCCC", "note": "(stereo not given)", "activity change, negative = inhibition": "-10.2%"},
      {"smiles": "CCCCOC(O)CC", "note": "(stereo not given)", "activity change, negative = inhibition": "1.04%"},
      {"smiles": "CCCCc1cc2ccccc2c(OCCN(C)C)n1", "activity change, negative = inhibition": "-7.22%"},
      {"smiles": "O=c1[nH]cnc2ccccc12", "activity change, negative = inhibition": "-4.63% [at 81.1 µM]"},
      {"smiles": "N#CCc1cccc(C(F)(F)F)c1", "activity change, negative = inhibition": "3.07%"},
      {"smiles": "Nc1nc(N)c(-c2ccccc2)s1", "activity change, negative = inhibition": "1.92%"},
      {"smiles": "CNS(=O)(=O)Cc1ccc2[nH]cc(CCN(C)C)c2c1", "activity change, negative = inhibition": "-0.534%"},
      {"smiles": "CCN1CCC[C@H]1CNC(=O)c1c(OC)ccc(Br)c1OC", "activity change, negative = inhibition": "7.26%"},
      {"smiles": "CC(C)(C)c1cc(CCC(=O)OCC(COC(=O)CCc2cc(C(C)(C)C)c(O)c(C(C)(C)C)c2)(COC(=O)CCc2cc(C(C)(C)C)c(O)c(C(C)(C)C)c2)COC(=O)CCc2cc(C(C)(C)C)c(O)c(C(C)(C)C)c2)cc(C(C)(C)C)c1O", "activity change, negative = inhibition": "5.11% [at 29.1 µM]"},
      {"smiles": "CCOC(=O)CC(=O)c1cc(F)c(Cl)nc1Cl", "activity change, negative = inhibition": "-1.78% [at 81.1 µM]"},
      {"smiles": "C=CCCCCCC", "activity change, negative = inhibition": "2.12%"}
    ]},
    {"system": "not listed separately", "experiment": "qHTS assay to identify small molecule agonists of the farnesoid-X-receptor (FXR) signaling pathway - cell viability counter screen (AID 743218); further: nearly all actives have a fitted effect of over 45% in size", "conditions": "FXR-bla HEK293T viability, CellTiter-Glo luminescence, 16 h; series mostly up to 62.6 µM; viability change, negative = cytotoxic: at the top concentration", "method_in_brief": "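Viability counter screen in the same wells: CellTiter-Glo luminescence, 30 min room-temperature incubation, measured after the beta-lactamase read. Cells were GeneBLAzer FXR-UAS-bla HEK 293T, compound-treated 16 h at 37C.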", "values": [
      {"smiles": "CC(CN)CCCN", "note": "(stereo not given)", "viability change, negative = cytotoxic": "0.116%"},
      {"smiles": "CCN(CCO)CCCC(C)Nc1ccnc2cc(Cl)ccc12", "note": "(stereo not given)", "viability change, negative = cytotoxic": "-0.758% [at 5.95 µM]"},
      {"smiles": "CC(C)(C)c1cc(CO)cc(C(C)(C)C)c1O", "viability change, negative = cytotoxic": "-3.61% [at 81.1 µM]"},
      {"smiles": "CC(=O)O[C@H]1C[C@@H]2CC[C@@H]3[C@H](CC[C@@]4(C)[C@H]3C[C@H]([N+]3(C)CCCCC3)[C@@H]4OC(C)=O)[C@@]2(C)C[C@@H]1N1CCCCC1", "viability change, negative = cytotoxic": "4.04%"},
      {"smiles": "CC(C)CCCC(C)CCO", "note": "(stereo not given)", "viability change, negative = cytotoxic": "-4.56%"},
      {"smiles": "CC(=O)NCCCS(=O)(=O)O", "viability change, negative = cytotoxic": "-19.7% [at 29.1 µM]"},
      {"smiles": "CCCCC(CC)(CO)CO", "viability change, negative = cytotoxic": "-0.525%"},
      {"smiles": "N#CCCNCCC#N", "viability change, negative = cytotoxic": "14.3% [at 81.1 µM]"},
      {"smiles": "CCCCOC(=O)c1ccccc1C(=O)OCC(CC)CCCC", "note": "(stereo not given)", "viability change, negative = cytotoxic": "41.5%"},
      {"smiles": "CC(=O)Nc1ccc(/C=N/NC(N)=S)cc1", "viability change, negative = cytotoxic": "1.49%"},
      {"smiles": "CCCCCCCCC(CO)CCCCCC", "note": "(stereo not given)", "viability change, negative = cytotoxic": "15.1%"},
      {"smiles": "CCCC[C@H]1CN(CC2CCOCC2)C(=O)OC12CCN(C1(C)CCN(C(=O)c3c(C)ncnc3C)CC1)CC2", "viability change, negative = cytotoxic": "8.32%"},
      {"smiles": "CCCCOC(O)CC", "note": "(stereo not given)", "viability change, negative = cytotoxic": "-12.8%"},
      {"smiles": "O=C1CCCCCO1", "viability change, negative = cytotoxic": "14.7% [at 81.1 µM]"},
      {"smiles": "CC(=O)OCCc1ccccc1", "viability change, negative = cytotoxic": "14.3%"},
      {"smiles": "CCCCc1cc2ccccc2c(OCCN(C)C)n1", "viability change, negative = cytotoxic": "-17%"},
      {"smiles": "O=c1[nH]cnc2ccccc12", "viability change, negative = cytotoxic": "2.36% [at 81.1 µM]"},
      {"smiles": "CN1CCC[C@@H]1c1cccnc1", "viability change, negative = cytotoxic": "11.7%"},
      {"smiles": "COCCOCCOCCOCCOC", "viability change, negative = cytotoxic": "10.3%"},
      {"smiles": "CC(C)c1ccccc1C(C)C", "viability change, negative = cytotoxic": "-1.24%"},
      {"smiles": "N#CCc1cccc(C(F)(F)F)c1", "viability change, negative = cytotoxic": "1.13%"},
      {"smiles": "Nc1nc(N)c(-c2ccccc2)s1", "viability change, negative = cytotoxic": "6.59%"},
      {"smiles": "CNS(=O)(=O)Cc1ccc2[nH]cc(CCN(C)C)c2c1", "viability change, negative = cytotoxic": "-17.9%"},
      {"smiles": "O=C(O)C1CCC(C(=O)O)CC1", "note": "(stereo not given)", "viability change, negative = cytotoxic": "-7.48%"},
      {"smiles": "COC(Cc1ccccc1)OC", "viability change, negative = cytotoxic": "-6.02%"},
      {"smiles": "O=C(O)/C=C/c1cnc[nH]1", "viability change, negative = cytotoxic": "5.91%"},
      {"smiles": "CCN1CCC[C@H]1CNC(=O)c1c(OC)ccc(Br)c1OC", "viability change, negative = cytotoxic": "9.04%"},
      {"smiles": "N[C@H]1C(O)O[C@H](CO)[C@H](O)[C@@H]1O", "note": "(stereo not given in full)", "viability change, negative = cytotoxic": "0.878%"},
      {"smiles": "CC(C)(C)c1cc(CCC(=O)OCC(COC(=O)CCc2cc(C(C)(C)C)c(O)c(C(C)(C)C)c2)(COC(=O)CCc2cc(C(C)(C)C)c(O)c(C(C)(C)C)c2)COC(=O)CCc2cc(C(C)(C)C)c(O)c(C(C)(C)C)c2)cc(C(C)(C)C)c1O", "viability change, negative = cytotoxic": "0.308% [at 29.1 µM]"},
      {"smiles": "CCOC(=O)CC(=O)c1cc(F)c(Cl)nc1Cl", "viability change, negative = cytotoxic": "3.1% [at 81.1 µM]"},
      {"smiles": "C=CCCCCCC", "viability change, negative = cytotoxic": "14.9%"},
      {"smiles": "COC(=O)C(C)=O", "viability change, negative = cytotoxic": "6.69% [at 81.1 µM]"},
      {"smiles": "Oc1ccc(Sc2ccc(O)cc2)cc1", "viability change, negative = cytotoxic": "29.8%"},
      {"smiles": "C=C(C)C(=O)OCCOc1ccccc1", "viability change, negative = cytotoxic": "-2.79%"},
      {"smiles": "Cc1cccc(OCCOc2cccc(C)c2)c1", "viability change, negative = cytotoxic": "-0.431% [at 81.1 µM]"}
    ]}
  ]
}
